# Laboratory results reported in PubChem BioAssay (EPA / NIEHS).
# The source made the active and inactive calls. Rule for the calls: active = hit-call score of the fitted dose curve at least 0.9, where 1 is the maximum; inactive = score below 0.9.
# Experiments:
# Conditions in all cases: mRNA level, 48 h; actives raise or lower the signal
# [1] = read-out: ABC Transporter (ABCC3), ABCC3 (gene 8714); assay: LTEA_HepaRG_ABCC3: Life Technologies and Expression Analysis (LTEA) Assay for ABC Transporter (ABCC3) using HepaRG (AID 2283462)
# How it was run: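 qRT-PCR read-out of ABCC3 transcript, normalized to three housekeeping genes (ACTB, GAPDH, POLR2A), after 48 h chemical exposure of human HepaRG cells. Eight half-log concentrations, highest 100 uM, in 0.5% DMSO; gain or loss fitted relative to DMSO baseline.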
# [2] = read-out: ABC Transporter (ABCB11), ABCB11 (gene 8647); assay: LTEA_HepaRG_ABCB11: Life Technologies and Expression Analysis (LTEA) Assay for ABC Transporter (ABCB11) using HepaRG (AID 2283463)
# How it was run: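 Using HepaRG cultures held in 0.5% DMSO, chemicals were tested at half-log dilutions from 100 uM for 48 h. Induction or suppression of ABCB11 mRNA, normalized to ACTB, GAPDH and POLR2A, was fitted bidirectionally against vehicle.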
# [3] = read-out: ABC Transporter (ABCC2), ABCC2 (gene 1244); assay: LTEA_HepaRG_ABCC2: Life Technologies and Expression Analysis (LTEA) Assay for ABC Transporter (ABCC2) using HepaRG (AID 2283464)
# How it was run: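 qRT-PCR (TaqMan, Fluidigm array) read-out of ABCC2 mRNA, normalized to three housekeeping genes. Differentiated HepaRG cells were treated 48 h in serum-free induction medium with 8-point half-log series from 100 uM in 0.5% DMSO; curves fitted bidirectionally relative to DMSO.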
# [4] = read-out: Broad substrate specificity ATP-binding cassette transporter ABCG2 (Homo sapiens) (UniProt Q9UNQ0); assay: LTEA_HepaRG_ABCG2: Life Technologies and Expression Analysis (LTEA) Assay for ABC Transporter (ABCG2) using HepaRG (AID 2283465)
# How it was run: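 Gene expression of ABCG2 in HepaRG liver cells is quantified by qRT-PCR following 48 h exposure across an eight-point series topping at 100 uM. Values come from bidirectional fitting relative to DMSO vehicle.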
# [5] = read-out: ATP-citrate lyase (ACLY), ACLY (gene 47); assay: LTEA_HepaRG_ACLY: Life Technologies and Expression Analysis (LTEA) Assay for ATP-citrate lyase (ACLY) using HepaRG (AID 2283466)
# How it was run: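 ACLY expression changes in human HepaRG liver cells are quantified by qRT-PCR after 48 h exposure to test chemicals (maximum 100 uM, half-log steps). Values are fitted in both directions relative to 0.5% DMSO vehicle.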
# [6] = read-out: Alkaline Phosphatase, Placental (ALPP) gene, ALPP (gene 250); assay: LTEA_HepaRG_ALPP: Life Technologies and Expression Analysis (LTEA) Assay for Alkaline Phosphatase, Placental (ALPP) gene using HepaRG (AID 2283468);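 for AC50: differentiated human HepaRG liver cells in serum-free induction medium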
# How it was run: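 qRT-PCR readout of ALPP mRNA (Fluidigm TaqMan), normalized to ACTB/GAPDH/POLR2A, after 48 h chemical exposure of HepaRG cells; 8-point half-log series, top 100 uM, 0.5% DMSO vehicle. Bidirectional curve fit versus DMSO baseline.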
# [7] = read-out: Bcl-2 (BAD) gene, BAD (gene 572); assay: LTEA_HepaRG_BAD: Life Technologies and Expression Analysis (LTEA) Assay for Bcl-2 (BAD) gene using HepaRG (AID 2283469)
# How it was run: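 Activity values reflect up- or down-regulation of BAD mRNA in human HepaRG hepatic cells treated 48 h in serum-free medium, with eight-point half-log dosing capped at 100 uM and 0.5% DMSO vehicle.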
# [8] = read-out: Bcl-2 (BAX) gene, BAX (gene 581); assay: LTEA_HepaRG_BAX: Life Technologies and Expression Analysis (LTEA) Assay for Bcl-2 (BAX) gene using HepaRG (AID 2283470)
# How it was run: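 qRT-PCR read-out of BAX mRNA, normalized to three housekeeping genes, after 48 h chemical exposure of human HepaRG cells in serum-free induction medium; eight-point half-log series, top 100 uM, 0.5% DMSO vehicle; bidirectional fit versus DMSO.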
# BCL2L11 (gene 10018) = assay: LTEA_HepaRG_BCL2L11: Life Technologies and Expression Analysis (LTEA) Assay for Bcl-2 (BCL2L11) gene using HepaRG (AID 2283473)
# How it was run: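 HepaRG, 48 h exposure, 8-pt half-log series from 100 uM in 0.5% DMSO, duplicates; qRT-PCR (Fluidigm TaqMan) for BCL2L11, housekeeping-normalized; bidirectional curve fit relative to DMSO baseline.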
# [9] = read-out: Apolipoprotein A-V (APOA5) gene, APOA5 (gene 116519); assay: LTEA_HepaRG_APOA5: Life Technologies and Expression Analysis (LTEA) Assay for Apolipoprotein A-V (APOA5) gene using HepaRG (AID 2283474)
# How it was run: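 HepaRG, 48 h chemical exposure in serum-free induction medium, 8-pt half-log series (top 100 uM), 0.5% DMSO vehicle, duplicates. Readout: APOA5 mRNA by qRT-PCR, housekeeping-normalized; bidirectional fit vs DMSO baseline.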
# [10] = read-out: Apoptosis regulator Bcl-2 (Homo sapiens) (UniProt P10415); assay: LTEA_HepaRG_BCL2: Life Technologies and Expression Analysis (LTEA) Assay for Bcl-2 gene using HepaRG (AID 2283475)
# How it was run: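 qRT-PCR read-out (Fluidigm TaqMan) of BCL2 transcript, normalised to three housekeeping genes, after 48 h chemical exposure of HepaRG cells; 8-point half-log series, top 100 uM, 0.5% DMSO vehicle. Gain or loss of signal fitted relative to DMSO baseline.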
# [11] = read-out: Bcl-2 (BID) gene, BID (gene 637); assay: LTEA_HepaRG_BID: Life Technologies and Expression Analysis (LTEA) Assay for Bcl-2 (BID) gene using HepaRG (AID 2283476)
# How it was run: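 HepaRG, 48 h exposure, 8-pt half-log series, top 100 uM, 0.5% DMSO vehicle, duplicates. Readout: BID mRNA by TaqMan qRT-PCR; housekeeping-normalized; bidirectional curve fit vs DMSO baseline.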
# Caspase-3 (Homo sapiens) = Caspase-3 (Homo sapiens) (UniProt P42574); assay: LTEA_HepaRG_CASP3: Life Technologies and Expression Analysis (LTEA) Assay for cysteine-aspartic acid protease (CASP3) using HepaRG (AID 2283477)
# How it was run: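 HepaRG, 48 h exposure, 8 conc. (top 100 uM, half-log steps, duplicate), 0.5% DMSO vehicle; qRT-PCR of CASP3 transcript, housekeeping-normalised (ACTB/GAPDH/POLR2A); bidirectional curve fit vs DMSO baseline.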
# [12] = read-out: Cytochrome P450 (CYP24A1), CYP24A1 (gene 1591); assay: LTEA_HepaRG_CYP24A1: Life Technologies and Expression Analysis (LTEA) Assay for Cytochrome P450 (CYP24A1) using HepaRG (AID 2283478)
# How it was run: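 qRT-PCR read-out: CYP24A1 transcript levels normalized to three housekeeping genes, bidirectional curve fits against 0.5% DMSO baseline. Human HepaRG cells treated 48 h with chemicals at eight concentrations from 100 uM in half-log steps.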
# [13] = read-out: Cytochrome P450 (CYP1A2), CYP1A2 (gene 1544); assay: LTEA_HepaRG_CYP1A2: Life Technologies and Expression Analysis (LTEA) Assay for Cytochrome P450 (CYP1A2) using HepaRG (AID 2283479)
# How it was run: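 HepaRG, 48 h exposure, top 100 uM, half-log 8-pt, 0.5% DMSO vehicle, duplicates. Readout: TaqMan qRT-PCR of CYP1A2 mRNA, housekeeping-normalized (ACTB/GAPDH/POLR2A). Gain/loss fit relative to DMSO baseline.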
# [14] = read-out: cysteine-aspartic acid protease (CASP8), CASP8 (gene 841); assay: LTEA_HepaRG_CASP8: Life Technologies and Expression Analysis (LTEA) Assay for cysteine-aspartic acid protease (CASP8) using HepaRG (AID 2283480)
# How it was run: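 Concentration-response in duplicate up to 100 uM (half-log steps, 0.5% DMSO) on differentiated HepaRG cultures for 48 h. Expression change of CASP8 mRNA is determined by TaqMan qRT-PCR with housekeeping-gene normalization.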
# [15] = read-out: Cytochrome P450 (CYP2B6), CYP2B6 (gene 1555); assay: LTEA_HepaRG_CYP2B6: Life Technologies and Expression Analysis (LTEA) Assay for Cytochrome P450 (CYP2B6) using HepaRG (AID 2283481)
# How it was run: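 Read-out is CYP2B6 mRNA by TaqMan qRT-PCR, normalized to three housekeeping genes and fitted bidirectionally against 0.5% DMSO baseline. Human HepaRG cells received test chemicals for 48 h, top concentration 100 uM, half-log dilutions.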
# [16] = read-out: adenosine kinase (ADK) gene, ADK (gene 132); assay: LTEA_HepaRG_ADK: Life Technologies and Expression Analysis (LTEA) Assay for adenosine kinase (ADK) gene using HepaRG (AID 2283471)
# How it was run: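 HepaRG (human liver), 48 h chemical exposure, 8-pt half-log series, top 100 uM, 0.5% DMSO vehicle. Readout: ADK mRNA by qRT-PCR vs housekeeping genes; bidirectional curve fit relative to DMSO baseline.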
# [17] = read-out: Alpha-fetoprotein (AFP) gene, AFP (gene 174); assay: LTEA_HepaRG_AFP: Life Technologies and Expression Analysis (LTEA) Assay for Alpha-fetoprotein (AFP) gene using HepaRG (AID 2283472)
# How it was run: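 qRT-PCR (Fluidigm TaqMan) readout of AFP transcript, normalized to three housekeeping genes, fitted bidirectionally against 0.5% DMSO baseline. HepaRG cells received chemicals for 48 h in serum-free induction medium, top concentration 100 uM, half-log steps.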
# Chain of Caspase-3 (Homo sapiens) (P42574 whole entry, looked up): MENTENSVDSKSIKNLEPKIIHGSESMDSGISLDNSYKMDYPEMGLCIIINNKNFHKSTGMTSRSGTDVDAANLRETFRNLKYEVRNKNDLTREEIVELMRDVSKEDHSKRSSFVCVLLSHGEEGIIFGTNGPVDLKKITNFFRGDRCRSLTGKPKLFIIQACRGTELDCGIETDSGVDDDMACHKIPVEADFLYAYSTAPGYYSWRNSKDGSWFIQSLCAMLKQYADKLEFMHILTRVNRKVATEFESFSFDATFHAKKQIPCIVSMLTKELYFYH
# Chain of Broad substrate specificity ATP-binding cassette transporter ABCG2 (Homo sapiens) (Q9UNQ0 whole entry, looked up): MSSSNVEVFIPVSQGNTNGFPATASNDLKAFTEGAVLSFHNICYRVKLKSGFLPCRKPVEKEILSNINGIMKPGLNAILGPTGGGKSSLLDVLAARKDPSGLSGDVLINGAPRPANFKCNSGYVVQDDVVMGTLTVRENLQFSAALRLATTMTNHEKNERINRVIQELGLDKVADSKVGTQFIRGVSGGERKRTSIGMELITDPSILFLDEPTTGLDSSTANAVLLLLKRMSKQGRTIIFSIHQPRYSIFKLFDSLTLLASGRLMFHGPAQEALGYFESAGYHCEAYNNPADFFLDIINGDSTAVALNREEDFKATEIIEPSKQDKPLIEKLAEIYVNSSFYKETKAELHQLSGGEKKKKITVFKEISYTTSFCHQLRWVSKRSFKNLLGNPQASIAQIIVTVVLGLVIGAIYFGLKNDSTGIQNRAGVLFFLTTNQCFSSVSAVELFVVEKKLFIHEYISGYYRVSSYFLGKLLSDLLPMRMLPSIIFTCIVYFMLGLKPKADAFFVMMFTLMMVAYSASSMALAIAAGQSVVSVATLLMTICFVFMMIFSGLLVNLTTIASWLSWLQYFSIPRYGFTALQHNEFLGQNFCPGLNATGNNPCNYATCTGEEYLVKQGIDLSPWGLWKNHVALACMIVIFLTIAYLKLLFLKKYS
# Chain of Apoptosis regulator Bcl-2 (Homo sapiens) (P10415 whole entry, looked up): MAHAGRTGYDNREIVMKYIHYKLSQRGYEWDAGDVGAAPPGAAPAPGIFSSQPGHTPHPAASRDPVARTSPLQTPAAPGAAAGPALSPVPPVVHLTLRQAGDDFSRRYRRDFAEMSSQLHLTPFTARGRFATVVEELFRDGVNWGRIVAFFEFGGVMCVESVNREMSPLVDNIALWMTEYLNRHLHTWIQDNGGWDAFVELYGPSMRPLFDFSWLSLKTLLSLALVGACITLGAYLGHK
structure (smiles),measurement,setting,value
CC(O)CC(C)(C)O (centres undefined),outcome,[1],inactive
same,outcome,[2],inactive
same,outcome,[3],inactive
same,outcome,[4],inactive
same,outcome,[5],inactive
same,outcome,[6],inactive
same,outcome,[7],inactive
same,outcome,[8],inactive
same,outcome,BCL2L11 (gene 10018),inactive
same,outcome,[9],inactive
same,outcome,[10],inactive
same,outcome,[11],inactive
same,outcome,Caspase-3 (Homo sapiens),inactive
same,outcome,[12],inactive
same,outcome,[13],inactive
same,outcome,[14],inactive
same,outcome,[15],inactive
Clc1ccccc1C(c1ccccc1)(c1ccccc1)n1ccnc1,AC50,[1],78.3 µM (active)
same,AC50,[2],28.6 µM (active)
same,outcome,[3],inactive
same,AC50,[4],37.5 µM (active)
same,AC50,[5],8.91 µM (active)
same,AC50,[6],9.09 µM (active)
same,AC50,[7],91.3 µM (active)
same,AC50,[8],12.3 µM (active)
same,AC50,[16],93 µM (active)
same,AC50,[17],20.1 µM (active)
same,AC50,BCL2L11 (gene 10018),50 µM (active)
same,AC50,[9],20.8 µM (active)
same,AC50,[10],23 µM (active)
same,outcome,[11],inactive
same,outcome,Caspase-3 (Homo sapiens),inactive
same,outcome,[12],inactive
same,AC50,[13],7.26 µM (active)
same,outcome,[14],inactive
same,AC50,[15],26 µM (active)
NC(=O)c1nc(-c2cccc(-c3cc(F)ccc3OCC(F)(F)C(F)(F)F)c2)n[nH]1,AC50,[1],84 µM (active)
same,outcome,[2],inactive
same,AC50,[3],89.8 µM (active)
same,AC50,[4],15.8 µM (active)
same,outcome,[5],inactive
same,AC50,[6],3.42 µM (active)
same,outcome,[7],inactive
same,outcome,[8],inactive
same,outcome,[17],inactive
same,AC50,BCL2L11 (gene 10018),74.2 µM (active)
same,outcome,[9],inactive
same,outcome,[10],inactive
same,outcome,[11],inactive
same,outcome,Caspase-3 (Homo sapiens),inactive
same,outcome,[12],inactive
same,outcome,[13],inactive
same,outcome,[14],inactive
same,outcome,[15],inactive
